{
  "source": "PubChem BioAssay AID1259336",
  "about": "(Sattelle Laboratory, UCL Respiratory, Division of Medicine, …, 2017)",
  "note": "Calls of active or inactive are those of the source. No stated cut-off is given here; in the data, active means log2 fold change growth below about -1.8; inactive means the rest.",
  "data": [
    {"assay": "C. elegans growth inhibition, whole organism, log2 fold change (AID 1259336);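 further: growth scored by imaging after five days at 20 °C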", "conditions": "anthelmintic screen, hits give low values", "values": [
      {"smiles": "Nc1ccc2ncnc(Nc3ccc(OCc4cccc(F)c4)c(Cl)c3)c2c1", "log2 fold change growth": "-0.0667 (inactive)"},
      {"smiles": "CO[C@H]1/C=C/O[C@@]2(C)Oc3c(C)c(O)c4c(O)c(c(/C=N/N5CCN(C)CC5)c(O)c4c3C2=O)NC(=O)/C(C)=C\\C=C[C@H](C)[C@H](O)[C@@H](C)[C@@H](O)[C@@H](C)[C@H](OC(C)=O)[C@@H]1C", "log2 fold change growth": "0.729 (inactive)"},
      {"smiles": "COc1cc(C(F)(F)F)nc2ccc(C)c(N)c12", "log2 fold change growth": "0.198 (inactive)"},
      {"smiles": "Cc1cc2ccccc2n1CC(=O)N1C[C@@H](C(=O)N2CCCCC2)Oc2ccccc21", "log2 fold change growth": "0.0798 (inactive)"},
      {"smiles": "O=C([C@H](Cc1c[nH]c2ccccc12)NS(=O)(=O)c1ccc(Cl)cc1)N1CCCCC1", "log2 fold change growth": "-0.129 (inactive)"},
      {"smiles": "Cc1ccc2nc(C)c(-c3ccn(Cc4ccccc4)n3)n2c1", "log2 fold change growth": "0.192 (inactive)"},
      {"smiles": "COc1cc(NC(=O)Cc2nn(C)c(=O)c3ccccc23)ccc1Cl", "log2 fold change growth": "0.419 (inactive)"},
      {"smiles": "Cc1ccc(S(=O)(=O)n2cc(-c3ccnc(N)c3)c3cc(Br)cnc32)cc1", "log2 fold change growth": "-0.39 (inactive)"},
      {"smiles": "CS(=O)(=O)c1cccc(-c2cnc3[nH]cc(-c4ccc(CCC(=O)O)cc4)c3c2)c1", "log2 fold change growth": "0.172 (inactive)"},
      {"smiles": "COC(=O)c1ccc(F)cc1NS(=O)(=O)c1cccc(-c2cnn(Cc3ccccc3)c2)c1", "log2 fold change growth": "-0.413 (inactive)"},
      {"smiles": "CN1CCN(c2cc(-c3ccc(F)cc3)nc(-c3ccncc3)n2)CC1", "log2 fold change growth": "-1.96 (active)"},
      {"smiles": "Cc1cccc(-c2nc(Nc3ccncn3)c3sccc3n2)n1", "log2 fold change growth": "0.438 (inactive)"},
      {"smiles": "CC1=NN(c2nc3ccccc3s2)C(=O)[C@H]1Cc1cccc2ccccc12", "log2 fold change growth": "-0.647 (inactive)"},
      {"smiles": "CC(C)(C)CN1C(=O)C(c2ccccc2)(c2ccccc2)N=C1N", "log2 fold change growth": "-5.48 (active)"},
      {"smiles": "Cc1cc(C(=O)Nc2cnn(Cc3ccc(Cl)cc3Cl)c2)no1", "log2 fold change growth": "0.545 (inactive)"},
      {"smiles": "CCN(CC)S(=O)(=O)c1ccc(C(=O)Nc2cc(C)nn2-c2nc(C)c(C)c(=O)[nH]2)cc1", "log2 fold change growth": "0.269 (inactive)"},
      {"smiles": "Cc1cnc(CCNC(=O)c2cc(-c3ccc(Cl)cc3)cs2)[nH]1", "log2 fold change growth": "-0.147 (inactive)"},
      {"smiles": "C[C@H](Oc1ccccc1)C(=O)Nc1nc(-c2ccccn2)cs1", "log2 fold change growth": "-0.519 (inactive)"},
      {"smiles": "Cc1[nH]c2cc(F)cc(F)c2c(=O)c1-c1ccc(Oc2ccc(OC(F)(F)F)cc2)cc1", "log2 fold change growth": "-0.247 (inactive)"},
      {"smiles": "CC(C)(C)OC(=O)N1CCC(Cn2nc(-c3cnc4ccccc4c3)c3c(N)ncnc32)CC1", "log2 fold change growth": "-0.248 (inactive)"},
      {"smiles": "c1ccc(Oc2ccc(-c3cc(CN4CCOCC4)[nH]n3)cc2)cc1", "log2 fold change growth": "0.284 (inactive)"},
      {"smiles": "Cc1ccccc1C(=O)N1NC(=Nc2ccccc2)SC1(C)C", "log2 fold change growth": "-0.306 (inactive)"},
      {"smiles": "CN1CCCN([C@@H](c2ccccc2)c2ccc(Cl)cc2)CC1", "log2 fold change growth": "0.517 (inactive)"},
      {"smiles": "COc1ccc(Nc2ccccc2NC(=O)c2ccc(=O)[nH]c2)cc1", "log2 fold change growth": "-0.31 (inactive)"},
      {"smiles": "N=C(N)c1ccc(OCCCCCOc2ccc(C(=N)N)cc2)cc1", "log2 fold change growth": "0.291 (inactive)"},
      {"smiles": "CC(C)(C)c1ccc(N[C@@H]2CCCC[C@H]2NC(=O)c2ccco2)cc1", "log2 fold change growth": "0.519 (inactive)"},
      {"smiles": "CCNC(=O)[C@H](C)Nc1nc(-c2cccnc2)nc2sc(C)c(C)c12", "log2 fold change growth": "0.136 (inactive)"},
      {"smiles": "CC(C)(C(=O)Nc1ccc(F)cc1)n1cc(-c2ccccc2F)cn1", "log2 fold change growth": "0.0447 (inactive)"},
      {"smiles": "O[C@@H](c1cc(C(F)(F)F)nc2c(C(F)(F)F)cccc12)[C@H]1CCCCN1", "log2 fold change growth": "-0.189 (inactive)"},
      {"smiles": "FC(F)(F)c1cc(NCCc2ccccc2)nc(-c2ccccn2)n1", "log2 fold change growth": "-0.968 (inactive)"},
      {"smiles": "Nc1nc2ccc(-c3cncc(Oc4ccc(F)cc4)c3)cc2[nH]1", "log2 fold change growth": "0.264 (inactive)"},
      {"smiles": "NC(N)=Nc1ccc(-c2ccc(-c3ccc(N=C(N)N)c(Cl)c3)o2)cc1Cl", "log2 fold change growth": "-0.555 (inactive)"},
      {"smiles": "CC(C)(C)n1nc(-c2ccccc2)c2c(N)ncnc21", "log2 fold change growth": "-0.162 (inactive)"},
      {"smiles": "COc1cccc(OC)c1C(=O)Nc1ccc(Cl)c(-c2nc3ccccc3s2)c1", "log2 fold change growth": "-0.202 (inactive)"},
      {"smiles": "Cc1ccc(Oc2ccc(NC(=O)CNc3ccccc3N3CCCC3=O)cc2)cc1", "log2 fold change growth": "0.0475 (inactive)"},
      {"smiles": "COc1ccc(Cn2cnc3c(-c4ccco4)nc(Cl)nc32)cc1", "log2 fold change growth": "-0.325 (inactive)"},
      {"smiles": "Cc1ccc(S(=O)(=O)N2CCN(C(=O)c3cc(-c4ccccc4)n[nH]3)CC2)cc1", "log2 fold change growth": "-0.371 (inactive)"},
      {"smiles": "COc1ccc(C2=NN(C3CCCCCC3)C(=O)C2(C)C)cc1OCCCCOc1ccc(-c2nn[nH]n2)cc1", "log2 fold change growth": "-0.216 (inactive)"},
      {"smiles": "O=C(NC1CCCCC1)N1CCN(Cc2ccc3c(c2)OCO3)CC1", "log2 fold change growth": "-0.153 (inactive)"}
    ]}
  ]
}
